# In PubChem BioAssay AID1053119 (Broad Institute, 2014):
# Results with a measured potency or affinity are listed apart. Inconclusive results are not listed. Active and inactive are the calls of the source.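 How the source made its calls: active means signal loss from cell killing with fitted potency at or below twice the top valid dose; inconclusive means flat drop of 30 to 70%, or unreliable curve fit; inactive means opposite direction, flat within 30%, or weaker potency.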
# Test: A549 cell cytotoxicity, dose response, cytotoxicity control, cherry-picks, 26 µM top dose (AID 1053119);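 further: 0% = neutral control wells and -100% = 10 µM mitoxantrone wells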
# Conditions: A549 viability, CellTiter-Glo ATP luminescence, 72 h; series mostly up to 26 µM; activity change, negative = cytotoxicity: at the top concentration
row,SMILES,"activity change, negative = cytotoxicity"
1,COc1cccc(CNC(=O)CCc2nnc3ccc(NCCCN4CCCC4=O)nn23)c1,-2.93% (inactive)
2,Cc1ccc(NC(=O)COC(=O)c2cc(Cl)ccc2[N+](=O)[O-])c(C)c1,-3.19% (inactive)
3,CC(C)(C)[S@@](=O)N1Cc2cc(C(=O)NCc3ccccc3F)nc(-c3cccc(-c4cncnc4)c3)c2[C@H]1CCO,-12.2% (inactive)
4,O=C(OCC(O)C(O)COC(=O)c1ccccc1)c1ccccc1 (configuration not stated),-13.2% (inactive)
5,C[C@H](O)C#Cc1ccc2c(c1)O[C@@H](CN(C)C)[C@H](C)CN([C@@H](C)CO)S2(=O)=O,-2.13% (inactive)
6,CO[C@@H]1CN(C)C(=O)c2ccc(NC(=O)c3ccc(-c4ccccc4)cc3)cc2OC[C@@H](C)NC[C@@H]1C,-9.52% (inactive)
7,COCC(=O)Nc1ccc2c(c1)C(=O)N(C)[C@@H]1CC[C@H](CC(=O)NCc3ccccc3Cl)O[C@@H]1CO2,-3.35% (inactive)
8,C[C@@H]1CN([C@@H](C)CO)C(=O)c2cc(NC(=O)CCCN(C)C)ccc2O[C@@H]1CN(C)Cc1ccc(-c2ccccc2)cc1,-1.88% [at 23.5 µM] (inactive)
9,C[C@H](CO)N1C[C@H](C)[C@H](CN(C)C(=O)Nc2cccc3ccccc23)Oc2c(NC(=O)Nc3ccc(C(F)(F)F)cc3)cccc2C1=O,2.92% (inactive)
10,COc1ccc(C)cc1N(CC(=O)Nc1cccc(N(C)S(C)(=O)=O)c1)S(C)(=O)=O,-12.4% (inactive)
11,O=c1c2cc(N3CCOCC3)ccc2[nH]c(=S)n1Cc1ccc(Cl)cc1,0.921% (inactive)
12,CCOC(=O)C1=C(C)Nc2nc3ccccc3n2C1c1ccncc1 (configuration not stated),-8.08% (inactive)
13,COC(=O)C[C@@H]1CC[C@@H]2[C@@H](COc3ccc(NC(=O)Cc4cccs4)cc3C(=O)N2C)O1,6.73% (inactive)
14,COc1cccc(-c2ccc3c(c2)[C@H]2[C@H](CCN2S(=O)(=O)c2cccc(OC)c2)[C@H](CO)N3)c1,-8.97% (inactive)
15,C[C@H]1CN([C@@H](C)CO)C(=O)c2cc(NC(=O)CCCN(C)C)ccc2O[C@H]1CN(C)Cc1ccc(-c2ccccc2)cc1,6.67% (inactive)
16,C[C@@H]1CN([C@H](C)CO)C(=O)c2cc(NC(=O)CCCN(C)C)ccc2O[C@H]1CN(C)Cc1ccc(-c2ccccc2)cc1,-1.25% (inactive)
17,C[C@@H]1CN([C@H](C)CO)C(=O)c2cc(NC(=O)C3CCCCC3)ccc2O[C@H]1CN(C)Cc1ccc(-c2ccccc2)cc1,-1.4% (inactive)
18,NC(=O)C1=C[C@H](c2coc3ccccc3c2=O)C[C@H](OCCCCO)O1,7.67% (inactive)
19,O=C(Nc1cc(Sc2nc3ccccc3s2)cc([N+](=O)[O-])c1)c1ccccc1F,-8.23% (inactive)

row,SMILES,"activity change, negative = cytotoxicity"
1,CC1CN(C(=O)c2cc3c(=O)n4ccccc4nc3n2C)CC(C)O1 (configuration not stated),-14.9% (inactive)
2,CCN1CCN(C(c2ccccc2)c2nnnn2Cc2ccccc2)CC1 (configuration not stated),-9.25% (inactive)
3,COc1ccccc1CC(=O)OC(C)C(=O)Nc1ccc(S(=O)(=O)N2CCCCC2)cc1 (configuration not stated),24.9% (inactive)
4,CCCCOc1ccc(C(C)NC(=O)C2CCCN(S(=O)(=O)CCC)C2)cc1 (configuration not stated),5.52% (inactive)
5,OC(CNC1CCCc2ccccc21)COc1c(Cl)cccc1Cl (configuration not stated),-13.4% (inactive)
6,CN1c2ccc(-c3ccccc3)cc2[C@@H]2[C@@H](CCN2C(=O)CN2CCOCC2)[C@H]1CO,-3.89% [at 23.5 µM] (inactive)
7,CCCCNC(=O)Nc1nc2ccc(CC)cc2s1,-1.95% (inactive)
8,CCc1nc2c(OCCc3cccc(OC)c3)cccn2c1N(C)C(=O)c1ccc(C)cc1,-7.35% (inactive)
9,N#Cc1ccc(-c2ccc3c(c2)[C@@H]2[C@@H](CCN2S(=O)(=O)c2cccc(F)c2)[C@H](CO)N3)cc1,-4.73% (inactive)
10,O=S(=O)(c1ccccc1F)N1CC[C@@H]2[C@@H](CO)Nc3ccc(-c4cccc(F)c4)cc3[C@@H]21,-9.85% (inactive)
11,Cc1ccc(-c2nc3ncccc3o2)cc1NC(=O)c1ccco1,-0.724% (inactive)
12,COc1ccc(CN(C2CCCC2)S(=O)(=O)c2ccc(-n3cnnn3)cc2)cc1OC,19% (inactive)
13,O=C(CCC(=O)c1cccs1)NCc1cccnc1,2.94% (inactive)
14,CO[C@H]1CN(C)C(=O)c2ccc(NC(=O)Nc3cc(Cl)cc(Cl)c3)cc2OC[C@H](C)NC[C@@H]1C,-0.958% [at 8 µM] (inactive)
15,C[C@H](O)C#Cc1ccc2c(c1)O[C@H](CN(C)C)[C@H](C)CN([C@H](C)CO)S2(=O)=O,14.7% (inactive)
16,N#C[C@@H]1[C@H](c2ccccc2C2=CCCCC2)[C@@H](CO)N1S(=O)(=O)c1ccccc1,-11.7% (inactive)
17,COCC(=O)Nc1ccc2c(c1)C(=O)N(C)[C@H]1CC[C@H](CC(=O)NCc3ccccc3Cl)O[C@H]1CO2,-11.8% (inactive)
18,C[C@H]1CN([C@@H](C)CO)C(=O)c2cc(NC(=O)C3CCCCC3)ccc2O[C@H]1CN(C)Cc1ccc(-c2ccccc2)cc1,-12.8% (inactive)
